{"source": "PubChem BioAssay (NCATS)", "note": "Records with an inconclusive call do not appear. A number with no mark means an inactive call. Activity calls are given as the source filed them. Calls come from the whole dose curve; as a rule, active = well fitted inhibition curve with a large enough effect; inconclusive = small, poorly fitted or top-dose-only effect; inactive = flat fitted curve, though single readings scatter.", "data": [{"target": "Aldehyde dehydrogenase, mitochondrial (Homo sapiens) (UniProt P05091)", "experiment": "qHTS for Inhibitors of the Aldehyde Dehydrogenase Family (ALDH2) Primary screen (AID 2061308);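 note: plate controls were vehicle for no effect and reference inhibitor for full effect; nearly all actives have a fitted effect of over 55% in size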", "settings": "ALDH2 enzyme inhibition qHTS, 1536-well; series mostly up to 56 µM; activity change, negative = inhibition: at the top concentration", "values": [{"smiles": "Cc1ccc(S(=O)(=O)Nc2cc(F)c(F)cc2C(=O)Nc2nc(-c3ccccc3)cs2)cc1", "activity change, negative = inhibition": "13%"}, {"smiles": "c1cncc(CNc2ncnc3ccc(-c4cccnc4)cc23)c1", "activity change, negative = inhibition": "10.5%"}, {"smiles": "COc1ccccc1-c1ncc(C)c(NCc2ccc(-c3cccnc3)cc2)n1", "activity change, negative = inhibition": "91.3%"}, {"smiles": "N=c1c2c(ccn1Cc1ccccc1)Oc1ccc3ccccc3c1C2c1ccccc1", "note": "(stereo not drawn)", "activity change, negative = inhibition": "3.21%"}, {"smiles": "O=C1CCCc2cc(S(=O)(=O)Nc3cnccc3C(=O)Nc3nc(-c4ccccc4)cs3)ccc2N1", "activity change, negative = inhibition": "0.172%"}, {"smiles": "O=C(OCC#CCSc1nnc(-c2ccc(F)cc2)o1)c1ccc(F)cc1", "activity change, negative = inhibition": "1.17%"}, {"smiles": "CC(NCc1ccc2c(c1)nc(NC(=O)c1ccc(-c3cn[nH]c3)s1)n2CC(C)(C)O)C(C)(C)C", "note": "(stereo not drawn)", "activity change, negative = inhibition": "26.2%"}, {"smiles": "CC1=C(C(=O)Nc2ccc(C)cc2)C(c2ccccc2Br)N=C(Nc2nc3ccccc3o2)N1", "note": "(stereo not drawn)", "activity change, negative = inhibition": "-12.3%"}, {"smiles": "Clc1ccc(CN(CCCNc2ncnc(NCCCc3cnc[nH]3)n2)c2ccc(Br)cn2)cc1Cl", "activity change, negative = inhibition": "1.52%"}, {"smiles": "Cc1cc(NC(=O)Nc2nnc(-c3cccnc3)s2)ccc1Cl", "Potency": "inactive"}, {"smiles": "O=C1CCc2cc(S(=O)(=O)Nc3cccc(F)c3)ccc2N1", "activity change, negative = inhibition": "-2.45%"}, {"smiles": "NS(=O)(=O)c1ccc(Nc2nc(-c3ccccc3)cs2)cc1", "activity change, negative = inhibition": "1.33%"}, {"smiles": "CC(C)(C)c1ccc(-c2ccc(=O)n(CC(=O)NCCc3ccccc3)n2)cc1", "activity change, negative = inhibition": "3.93%"}, {"smiles": "O=C1CCc2cc(S(=O)(=O)Nc3cccc(Oc4ccccc4)c3)ccc2N1", "activity change, negative = inhibition": "11%"}, {"smiles": "O=C(OCC#CCSc1nnc(-c2cccc3ccccc23)o1)c1ccc(Cl)cc1", "activity change, negative = inhibition": "-12%"}, {"smiles": "COc1ccc2c(c1)Oc1nc(-c3ccc(C)s3)nc(SCC(=O)Nc3cccc(C(=O)O)c3)c1C2", "activity change, negative = inhibition": "13.2%"}, {"smiles": "C=CC(C)(C)C12CC3C(=O)N4C(CC5(C(C)(C)C=C)c6ccccc6NC45)C(=O)N3C1Nc1ccccc12", "note": "(stereo not drawn)", "activity change, negative = inhibition": "-4.8% [at 28 µM]"}, {"smiles": "Cc1cnc(-c2ccccc2C(C)C)nc1NCc1ccc(-c2nn[nH]n2)cc1", "activity change, negative = inhibition": "14.7%"}, {"smiles": "Cc1cc(C)nc(NC(=S)N2CCN(c3cc(Cl)cc(C(F)(F)F)c3)CC2)c1", "Potency": "inactive"}, {"smiles": "CC(C)(C)OC(=O)Cc1nnc(-c2cc3ccccc3[nH]2)s1", "activity change, negative = inhibition": "-2.75%"}, {"smiles": "Cc1ccc(-c2nnc(N3CCC(C(N)=O)CC3)s2)cc1", "activity change, negative = inhibition": "-27.1%"}, {"smiles": "Cc1nc(NCc2ccccc2)c2nc(-c3ccccc3)n(C3CCN(Cc4ccccc4)C3)c2n1", "note": "(stereo not drawn)", "activity change, negative = inhibition": "-14%"}, {"smiles": "Cc1cc(C)n2ncc(C(=O)NCc3ccccc3)c2n1", "activity change, negative = inhibition": "0.0789%"}]}]}
